Source: PubChem BioAssay (NCATS)
Where “and” joins values, the source holds several entries; their conditions need not be identical. Equal values may be shown once. Records with an inconclusive call do not appear. Calls of active or inactive are those of the source. Calls follow the shape of the dose curve; as a rule, active = well fitted curve in the direction sought with a large enough effect; inconclusive = small, poorly fitted or top-dose-only effect, or another doubt; inactive = no such curve, though single readings can be large; an effect the other way counts as inactive or inconclusive.

What was measured:
[1] = test system: KB-3-1; test: Cytotoxic Profiling of Annotated Libraries Using Quantitative High-Throughput Screening (AID 1296008); conditions: Five cell lines viability, CellTiter-Glo ATP luminescence, 48-72 h; max response: hits give low values; also: nearly all actives have a fitted effect of over 60% in size; as to max response: % is scaled to controls: 0 for no effect and ±100 for the full control effect
Procedure, shortened: (§1)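 Compounds were pin-transferred onto cells and incubated 48 or 72 hr at 37 degree Celsius, 95% humidity. CellTiter-Glo was added, plates sat 10 min at room temperature, then ATP-coupled luminescence was imaged as the viability read-out.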

[2] = test system: NIH3T3; test: as above; conditions: Five cell lines viability, CellTiter-Glo ATP luminescence, 48-72 h; max response: hits give low values
Procedure, shortened: as §1

[3] = test system: HEK293T; test: qHTS assay to identify novel small-molecules to repurpose for Merkel cell carcinoma treatment (AID 1296009); conditions: MCC and control cell lines, CellTiter-Glo viability, 72 h; series mostly up to 44.8 µM; also: nearly all actives have a fitted effect of over 60% in size
Procedure, shortened: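 Viability readout: ATP luminescence (CellTiter-Glo) after 72 hr drug exposure at 37 degree celsius. Dose-response format was 8 points for NPC and 11 points for MIPE; data normalized to in-plate controls.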

[4] = test system: C33A; test: Primary qHTS to identify gynecologic anti-cancer compounds using libraries of approved drugs and bioactive compounds (AID 1345084); conditions: Gynecologic cancer cell panel viability, ATPlite luminescence, 48 h; series mostly up to 57.5 µM; also: % is scaled to controls: 0 for no effect and ±100 for the full control effect; nearly all actives have a fitted effect of over 55% in size
Procedure, shortened: (§2)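 Cells, 1,000 per well, were allowed to settle for 16 h at 37 C before compound addition. Five concentrations were tested for 48 h, and viability was read by ATPlite luminescence after 15 min at room temperature.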

[5] = test system: CAOV3; test: as above; conditions: Gynecologic cancer cell panel viability, ATPlite luminescence, 48 h; series mostly up to 57.5 µM
Procedure, shortened: as §2

[6] = test system: CASKI; test: as above; conditions: Gynecologic cancer cell panel viability, ATPlite luminescence, 48 h; series mostly up to 57.5 µM
Procedure, shortened: as §2

[7] = test system: Es-2; test: as above; conditions: Gynecologic cancer cell panel viability, ATPlite luminescence, 48 h; series mostly up to 57.5 µM
Procedure, shortened: as §2

[8] = test system: HeLa; test: as above; conditions: Gynecologic cancer cell panel viability, ATPlite luminescence, 48 h; series mostly up to 57.5 µM
Procedure, shortened: as §2

[9] = test system: Hek293T; test: as above; conditions: Gynecologic cancer cell panel viability, ATPlite luminescence, 48 h, control line for the selectivity index; series mostly up to 57.5 µM
Procedure, shortened: as §2

[10] = test system: JEG-3; test: as above; conditions: Gynecologic cancer cell panel viability, ATPlite luminescence, 48 h; series mostly up to 57.5 µM
Procedure, shortened: as §2

[11] = test system: OV90; test: as above; conditions: Gynecologic cancer cell panel viability, ATPlite luminescence, 48 h; series mostly up to 57.5 µM
Procedure, shortened: as §2

[12] = test system: PA-1; test: as above; conditions: Gynecologic cancer cell panel viability, ATPlite luminescence, 48 h; series mostly up to 57.5 µM
Procedure, shortened: as §2

CCOC(=O)Nc1nc2ccccc2[nH]1
inactive: max response [1] 2.03% | outcome [2] | Potency [3] | Potency [4] | Potency [5] | Potency [6] | Potency [7] | Potency [8] | Potency [9] | Potency [10] | Potency [11] | Potency [12]

CC[C@H]1OC(=O)[C@H](C)[C@@H](O[C@H]2C[C@@](C)(OC)[C@@H](O)[C@H](C)O2)[C@H](C)[C@@H](O[C@@H]2O[C@H](C)C[C@H](N(C)C)[C@H]2O)[C@@](C)(O)C[C@@H](C)[C@@H]2N[C@@H](COCCOC)OC([C@H]2C)[C@]1(C)O
inactive: outcome [1] | max response [2] -6.11% | Potency [3] | Potency [4] | Potency [5] | Potency [6] | Potency [7] | Potency [8] | Potency [9] | Potency [10] | Potency [11] | Potency [12]

C[C@@H]1CC[C@]2(C)C3(C)CC[C@@]2(OC3=O)[C@@]12C[C@H](c1ccoc1)OC2=O
inactive: max response [1] -4.36% | max response [2] -0.649% | Potency [3] | Potency [4] | Potency [5] | Potency [6] | Potency [7] | Potency [8] | Potency [9] | Potency [10] | Potency [11] | Potency [12]

CC1(C)CCC(C)(C)c2cc3c(cc21)Sc1ccccc1N=C3c1ccc(C(=O)O)cc1
inactive: max response [1] -15.5% | max response [2] 3.93% | Potency [3] | Potency [4] | Potency [5] | Potency [6] | Potency [7] | Potency [8] | Potency [9] | Potency [10] | Potency [11] | Potency [12]

O=c1c2cccnc2n(-c2cccc([N+](=O)[O-])c2)c(=O)n1Cc1ccncc1
inactive: outcome [1] | max response [2] -3.44% | Potency [3] | Potency [4] | Potency [5] | Potency [6] | Potency [7] | Potency [8] | Potency [9] | Potency [10] | Potency [11] | Potency [12]

CC(=O)NC(C(=O)OC1CCC(C)(C)C2CC=C3C(=O)OCC3(O)C12C)C(C)C (stereo unspecified)
inactive: outcome [1] | max response [2] -6.26% | Potency [3] | Potency [4] | Potency [5] | Potency [6] | Potency [7] | Potency [8] | Potency [9] | Potency [10] | Potency [11] | Potency [12]

CC(C)[C@@H](C)/C=C/[C@@H](C)[C@H]1CC[C@H]2C3=CC=C4C[C@@H](O)CC[C@]4(C)[C@H]3CC[C@]12C
inactive: outcome [1] | max response [2] -4.11% | Potency [3] | Potency [4] | Potency [5] | Potency [6] | Potency [7] | Potency [8] | Potency [9] | Potency [10] | Potency [11] | Potency [12]

COc1cc(C(=O)OC[C@H]2O[C@H](O[C@@]3(CO)O[C@@H](CO)[C@H](O)[C@H]3O)[C@H](O)[C@@H](O)[C@@H]2O)ccc1O
inactive: max response [1] 4.87% | max response [2] 0.778% | Potency [3] | Potency [4] | Potency [5] | Potency [6] | Potency [7] | Potency [8] | Potency [9] | Potency [10] | Potency [11] | Potency [12]

COCCN(C)Cc1ccc2nc3sc(C(=O)N(C)C4CCCCC4)cn3c2c1
inactive: outcome [1] | max response [2] -0.706% | Potency [3] | Potency [4] | Potency [5] | Potency [6] | Potency [7] | Potency [8] | Potency [9] | Potency [10] | Potency [11] | Potency [12]

Cc1ccc2c(c1)C=Cc1cc(C)ccc1C2c1cn(Cc2ccc(C(=O)Nc3nn[nH]n3)o2)c(=O)[nH]c1=S
inactive: outcome [1] | max response [2] -7.39% | Potency [3] | Potency [4] | Potency [5] | Potency [6] | Potency [7] | Potency [8] | Potency [9] | Potency [10] | Potency [11] | Potency [12]

C=CC1(C)CC(OC(=O)C(=C)C(O)COC(C)=O)C(C(=C)C(=O)OC)C(O)C1C(=C)CO (stereo unspecified)
inactive: max response [1] 1.8% | max response [2] 0.638% | Potency [3] | Potency [4] | Potency [5] | Potency [6] | Potency [7] | Potency [8] | Potency [9] | Potency [10] | Potency [11] | Potency [12]

COC1CC(=O)CCC(C)OC(=O)CC1O (stereo unspecified)
inactive: outcome [1] | max response [2] 4.21% | Potency [3] | Potency [4] | Potency [5] | Potency [6] | Potency [7] | Potency [8] | Potency [9] | Potency [10] | Potency [11] | Potency [12]

OC[C@H]1O[C@@H](n2cnc3c2NC=NC[C@H]3O)C[C@@H]1O
inactive: max response [1] -3.14% and 0.256% | max response [2] -9.01% | Potency [3] | Potency [4] | Potency [5] | Potency [6] | Potency [7] | Potency [8] | Potency [9] | Potency [10] | Potency [11] | Potency [12]
